This is a sample that favours compounds with a hit; in the whole collection about 9.4% have one here.
SMN2 splice enh = SMN2 splice variant enhancement. HEK293 SMN2-luciferase splicing reporter, luminescence, 30-36 h. Potency, µM (highest dose often 46.1 µM), without a hit: top-dose activity change, positive = activation, hits mostly activators. 2.8% of 210,000 active; note: % of control where 0% means no effect; nearly all actives have a fitted effect of over 55% in size
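qHTS luciferase splicing reporter: luminescence rises when SMN2 exon 7 is included in transfected HEK293 cells. Compound exposure lasted 30-36 h at 37C, with 4.5 mM final sodium butyrate as control, followed by a ONE-Glo read.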
ELG1 DNA repair = blocks ELG1-dependent DNA repair in HEK293T cells; Potency, µM (series often up to 46.1 µM), for inactives: at the highest dose activity change, negative = inhibition, actives largely listed as inhibitors; 2.3% of 330,000 active; HEK293T ELG1-luciferase reporter, luminescence, 16 h; DNA damage induced by 5-fluorouridine; AID 504467; note: % is set by controls: 0 for no effect and ±100 for the full control effect; nearly all actives have a fitted effect of over 55% in size
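Quantitative HTS, concentration-response format. 2,000 cells/well co-treated with 5-fluorouridine and compound, 16 hr in 5% CO2 at 37 °C; ONE-Glo luminescence read after 30 min.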
ELG1 genotox = induces genotoxicity in HEK293T cells with luciferase-tagged ELG1. AID 504466. HEK293T ELG1-luciferase reporter, luminescence, 16 h. 1.3% of 330,000 active. Potency, µM (series often up to 46 µM), without a hit: at the highest dose activity change, positive = activation, usual class: activators; note: % of control where 0% means no effect; nearly all actives have a fitted effect of over 60% in size
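Luminescence read-out: rising ELG1-luciferase signal, reflecting elevated ELG1 protein under genetic stress, flags genotoxic compounds. Cells were treated for 16 hr at 37 °C before ONE-Glo detection.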
Rab9 promoter act = activators of Rab9 promoter | Huh7 Rab9 promoter-luciferase reporter, luminescence, 24 h | Potency, µM (doses to about 9.22 µM), for the others: at the top dose activation, negative = inhibition, most hits filed as activators | 2.8% of 320,000 active | AID 485297; note: % of control where 0% means no effect; nearly all actives have a fitted effect of over 60% in size
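Rab9 promoter-driven luciferase in stably transfected Huh7 cells; 1500 cells/well rested 2 h, exposed to compound in DMSO for 24 h at 37 °C, 5% CO2. Luminescence read 10 min after adding luciferase reagent at ambient temperature.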
NPC1 promoter act = activates the NPC1 promoter. Huh7 NPC1 promoter luciferase reporter, 24 h. 2.4% of 320,000 active. Potency, µM (top dose mostly 9.22 µM), inactives show at the top dose activation, most hits filed as activators; note: % of control where 0% means no effect; nearly all actives have a fitted effect of over 60% in size
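Luciferase expression driven by the NPC1 promoter was measured in stably transfected Huh7 cells after a 24 h compound incubation, using a luciferase reagent and a luminescence read.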
FLuc counter = firefly luciferase modulation, counter-screen for miR-21 project. P08659. purified FLuc, Km substrates, luminescence inhibition. Potency, µM (titrated, usually from 57.5 µM), without a hit: at the highest dose activity change, negative = inhibition, actives largely listed as inhibitors. 6.9% of 360,000 active;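 note: plate controls were vehicle for no effect and reference inhibitor for full effect; nearly all actives have a fitted effect of over 55% in size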
Target sequence (P08659 whole entry, looked up): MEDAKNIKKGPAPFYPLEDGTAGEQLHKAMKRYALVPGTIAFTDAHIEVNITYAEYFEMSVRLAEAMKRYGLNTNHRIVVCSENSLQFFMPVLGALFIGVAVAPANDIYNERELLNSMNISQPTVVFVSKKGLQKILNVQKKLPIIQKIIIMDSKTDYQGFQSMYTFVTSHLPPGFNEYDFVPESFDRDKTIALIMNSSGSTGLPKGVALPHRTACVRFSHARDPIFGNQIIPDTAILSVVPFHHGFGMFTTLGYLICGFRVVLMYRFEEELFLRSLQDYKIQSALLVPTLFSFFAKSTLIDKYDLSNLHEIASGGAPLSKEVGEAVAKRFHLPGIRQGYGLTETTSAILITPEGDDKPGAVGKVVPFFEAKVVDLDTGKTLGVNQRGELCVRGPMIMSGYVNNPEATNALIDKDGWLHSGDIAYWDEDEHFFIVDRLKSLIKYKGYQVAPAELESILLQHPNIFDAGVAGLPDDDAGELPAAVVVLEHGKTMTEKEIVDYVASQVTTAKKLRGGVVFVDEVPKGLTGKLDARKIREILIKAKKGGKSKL
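Biochemical qHTS of compounds, final roughly 60 µM downward over six points, against 10 nM purified firefly luciferase using Km concentrations of substrates (10 uM D-luciferin, 10 uM ATP) in Tris acetate pH 7.5 buffer; luminescence output.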
The depositor's hits bear a star; ? = inconclusive; / = no result given; ! = a repeat was not active; [ ] = dose if it differs, or a comment. Calls come from the whole dose curve; as a rule, active = well fitted curve in the direction sought with a large enough effect; inconclusive = small, poorly fitted or top-dose-only effect, or another doubt; inactive = no such curve, though single readings can be large; an effect the other way counts as inactive or inconclusive. Potency is the fitted concentration of half-maximal effect.

SMILES	SMN2 splice enh	ELG1 DNA repair	ELG1 genotox	Rab9 promoter act	NPC1 promoter act	FLuc counter
O=C(CSc1cn(CC(=O)N2CCCCC2)c2ccccc12)NCc1ccc(F)cc1	/	/	/	/	/	-10%
O=C(/C=C/c1ccccc1)NC1CC2CCC1C2 (stereo not given)	?	?	?	17%	22%	19µM*
O=C(NCCc1ccccn1)c1ccc(OC2CCN(CCc3ccccc3)CC2)cc1	/	?	?	2.8µM*	3.2µM*	19µM*
O=C(NCCSc1ccccc1)c1ccccc1	11µM*	?	?	2.5µM*	2.5µM*	?
Cc1ccc(-c2ccc(/C=C/C(=O)c3ccccc3)o2)cc1	14%	?	1%	3%	-1%	?
O=C(Cc1ccc(Br)cc1)Nc1nc2ccccc2[nH]1	/	5%	7%	3%	13%	-14%
C=CCC(C)(O)c1ccccc1 (stereo not given)	-2%	/	/	/	/	/
CCOc1ccc(NC(=O)C2CCN(S(=O)(=O)c3c(C)noc3/C=C/c3cccs3)CC2)cc1	-5%	/	/	/	/	-4%
O=C(O)/C=C/c1cn(-c2ccccc2)nc1-c1ccccc1	/	15%	-1%	9%	-1%	13µM*
Cc1c(C(=O)N2CCN(C(=O)c3ccccc3)CC2)oc2ccc(F)cc12	/	18µM*	-1%	2%	-6%	5%
Cc1ccc(/C=C/C(=O)Nc2ccc(S(=O)(=O)Nc3onc(C)c3C)cc2)cc1	/	-4%	5%	1%	1%	15µM*
O=C(O)c1cc(-c2ccccc2)on1	0%	2%	0%	2%	-3%	0%
Cc1sc(-n2c(C)cc(/C=C3\SC(=S)NC3=O)c2C)c(C#N)c1C	3%	28%	1%	?	-1%	13µM*
COc1ccccc1CCNC(=O)c1cnn2c(C(F)F)cc(C)nc12	5%	-6%	-1%	-6%	-1%	6%
CCOc1ccc(/C=C2\SC(=S)N(CCC(=O)Nc3ccccc3C(=O)O)C2=O)cc1	/	-8%	6%	?	2%	15µM*
FC(F)Oc1ccc(NC(=S)NC23CC4CC(CC(C4)C2)C3)cc1	/	-18%	-14%	22%	3%	19µM*
CCc1cc(C(=O)Nc2c(C)nn(Cc3ccc(C)cc3)c2C)no1	-21%	/	/	/	/	0%
Clc1ccc(-c2nc(-c3ccccn3)no2)cc1Cl	2.5µM*	?	?	0.56µM*	0.32µM*	0.95µM*
CSc1ncc(Cl)c(C(=O)Nc2ccc(S(=O)(=O)Nc3nccc(C)n3)cc2)n1	14%	?	6.5µM*	1.4µM*	1.8µM*	11µM*!
Cc1cc(C)cc(-n2c(SCC(=O)NC3CCCCC3)nc3c([nH]c4ccccc43)c2=O)c1	/	/	/	/	/	0%
CCC(C)NC(=O)Cn1c(=O)n(-c2ccc(OC)c(OC)c2)c(=O)c2ccccc21 (stereo not given)	0%	/	/	/	/	-2%
Cc1nn(CC(=O)NC2CCCCC2)c(=O)c2cc3cc(F)ccc3n12	-2%	/	/	/	/	-1%
COc1ccc(-n2c(=O)c3c4c(sc3n(Cc3ccc(C)cc3C)c2=O)CCC4)c(OC)c1	1%	/	/	/	/	-5%
Cc1c(C(=O)N2CCN(c3ccccc3)CC2)sc2ncnc(N3CCC(C)CC3)c12	-44%	7%	-1%	-5%	-1%	4%
Cc1ccc(Nc2nnc(SC/C(O)=C(\C#N)c3nc4ccccc4[nH]3)s2)c(C)c1	11%	-18%	-4%	-2%	-1%	?
CC1CCCCN1Cc1c(O)ccc2c(=O)c(-c3nc4ccccc4s3)coc12 (stereo not given)	/	?	0%	21%	24%	21µM*
COc1ccc(/C=C/C(=O)c2ccc3c4c(cccc24)CC3)cc1	/	-8%	0%	-4%	-1%	15µM*
CCCCc1nc(NCCNC(=O)c2ccco2)c(C#N)c2c1CSC(C)(C)C2	19%	15µM*	-3%	8%	6%	0%
CC(=O)N1CCC(N(Cc2ccc(C)o2)C(=O)Nc2cccc(C(F)(F)F)c2)CC1	/	/	/	/	/	-2%
CC(C)CNC(=O)O	-12%[9.22 µM]	/	/	/	/	/
